Among all 360,000 compounds or so, about 9,100 (2.5%) were called active. Not shown: some 4% with an inconclusive outcome. Cut-off read from the data, not from the text of the source: active = max response below about -50%; inconclusive = no clear call, values can overlap the other calls; inactive = above that. Many of the other results were omitted from the sample, so actives are more common in it than they were.
Target: D(3) dopamine receptor (Homo sapiens) (UniProt P35462)
Test: qHTS of D3 Dopamine Receptor Antagonist: qHTS
Conditions: D3R cells, DiscoveRx beta-arrestin luminescence, antagonist mode; stronger effect = lower value
Summary of the method: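 Cells expressing the human receptor were seeded at 1500 cells/well, incubated overnight at 37 degrees C in 5% CO2, then exposed to library compounds with dopamine controls for 90 minutes at 37 degrees C before luminescent detection.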
% is set by controls: 0 for no effect and ±100 for the full control effect.

Chain of D(3) dopamine receptor (Homo sapiens) (P35462 whole entry, looked up): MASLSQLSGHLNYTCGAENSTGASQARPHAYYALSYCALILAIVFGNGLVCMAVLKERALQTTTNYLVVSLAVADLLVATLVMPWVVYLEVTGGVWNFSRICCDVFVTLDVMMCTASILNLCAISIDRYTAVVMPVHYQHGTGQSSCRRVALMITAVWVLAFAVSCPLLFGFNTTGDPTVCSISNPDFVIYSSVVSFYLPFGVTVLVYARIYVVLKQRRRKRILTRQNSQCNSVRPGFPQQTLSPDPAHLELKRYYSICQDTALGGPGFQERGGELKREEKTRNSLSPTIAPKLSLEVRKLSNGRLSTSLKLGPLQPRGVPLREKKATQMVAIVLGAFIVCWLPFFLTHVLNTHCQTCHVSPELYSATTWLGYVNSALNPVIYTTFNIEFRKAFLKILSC

| Structure (SMILES) | max response, negative = inhibition |
| --- | --- |
| Cc1cc2oc(=O)cc(CN(C)Cc3ccccc3)c2cc1Cl | 9.91% (inactive) |
| CC1CCCCC1NC(=O)/C(C#N)=C/C=C/c1ccccc1[N+](=O)[O-] (stereo not drawn) | -12.8% (inactive) |
| CCc1oc(-c2ccc(OC)cc2)c(C(=O)OCCCCCO)c1C(C)OCCO (stereo not drawn) | 14.5% (inactive) |
| Cc1ccc(NC(=O)N2CCSc3ccccc32)cc1 | -50.5% (active) |
| O=C(COc1cc2oc(=O)c3c(c2cc1Cl)CCC3)NCCCN1CCOCC1 | -19% (inactive) |
| O=C(CN1CCN(S(=O)(=O)c2ccc(Br)cc2)CC1)Nc1ccccc1C(=O)c1ccccc1 | -71.6% (active) |
| CCCCCCCCNS(=O)(=O)CCNC1CCCCC1 | -69.1% (active) |
| CC(=O)c1cc2c(cc1NC(=O)CN1CCCCCC1)OCO2 | -65% (active) |
| CNC(=O)C1CN(C(=O)c2cccc(S(=O)(=O)N3CCc4ccccc43)c2)c2ccccc2O1 (stereo not drawn) | -27.2% (inactive) |
| COc1ccc(CN2C(=O)C(CC(=O)NCCCCc3ccccc3)CC(C(=O)N3CCOCC3)=C2C)cc1 (stereo not drawn) | 17.9% (inactive) |
| C[C@H]1Cn2cnc(C(=O)N[C@H](C)c3ccccc3)c2C(=O)N1 | -3.02% (inactive) |
| O=C(Nc1ccccc1)Oc1cccc2cccnc12 | -27.7% (inactive) |
| COC(=O)[C@]12CCCCC=C1N(CCC1=CCCCC1)C(=O)[C@H](CC(=O)NCC1CCCCC1)C2 | 25.3% (inactive) |
| CC(=O)Nc1cccc(-c2ccnc3c2CC(C)(C(=O)NCc2ccco2)O3)c1 (stereo not drawn) | -21.1% (inactive) |
| CC(C)c1cccc(-c2csc(C(O)c3ccccc3)n2)c1 (stereo not drawn) | -27.4% (inactive) |
| CCCCNC(=O)c1nc(C2CCN(S(=O)(=O)c3ccc(F)c(F)c3)CC2)oc1-c1cccc(C(F)(F)F)c1 | 7.15% (inactive) |
| CCOC(=O)C1CCCN(C(=O)/C=C/c2ccc(OC)cc2)C1 (stereo not drawn) | -24.9% (inactive) |
| Cc1noc(C)c1C(=O)N1CCC1(C)C(=O)NS(=O)(=O)c1ccc(C#N)cc1 (stereo not drawn) | 13.1% (inactive) |
| O=C(CC[C@H]1O[C@@H](n2ccc(=O)[nH]c2=O)[C@H](O)[C@@H]1O)N[C@H](Cc1ccccc1)C(=O)NCc1ccco1 | 23.3% (inactive) |
| CCOC(=O)C1CCCN(C(=O)c2cc(-c3cccs3)oc2C)CC1 (stereo not drawn) | 11% (inactive) |
| COc1ccc(CN2CC(C(=O)NCCN3CCN(c4ccccc4F)CC3)CC2=O)cc1 (stereo not drawn) | -22.6% (inactive) |
| Cc1[nH]c2ccc(C(=O)N3CCN(C)CC3)cc2c1C | -72.7% (active) |

| Structure (SMILES) | max response, negative = inhibition |
| --- | --- |
| OC(c1ccccc1)c1nc(-c2cnc3ccccc3c2)cs1 (stereo not drawn) | 4.32% (inactive) |
| Cc1ccc(S(=O)(=O)N2CC3C(=O)C[C@@H](c4ccccc4Cl)N(S(=O)(=O)c4ccc(C)cc4)C3CC2c2ccccc2)cc1 (stereo partly drawn) | 9.92% (inactive) |
| CC(=O)c1cccc(-c2cnc3c(NC=O)cc(-c4cccc(C(=O)N(C)C)c4)cn23)c1 | 39.2% (inactive) |
| COc1ccc(NC(=O)CCCC2CCCCC2)c(OC)c1 | 11.6% (inactive) |
| COc1ccc(OC)c(NC(=O)C2(C)CCN2C(=O)Cc2ccccc2)c1 (stereo not drawn) | 19.2% (inactive) |
| COc1cncc(-c2cnc3sc(NCCc4ccccn4)nn23)c1 | 60.8% (inactive) |
| Cc1c(C(=O)NCC2CC2)sc(=O)n1Cc1cccc(F)c1 | 11.5% (inactive) |
| O=C(C(=O)N1CCN(c2ccccc2)CC1)c1ccc2c(c1)OCO2 | -3.44% (inactive) |
| CCCCCn1nnnc1-c1nc2cc3ccccc3cc2[nH]c1=O | -8.12% (inactive) |
| COc1ccc(CNC(=O)CN2CCC(n3nnc4cc(F)ccc43)CC2)cc1 | -83.8% (active) |
| CC(NC(=S)Nc1ccccc1)C1COc2ccccc2O1 (stereo not drawn) | 1.63% (inactive) |
| CC1(Cc2cccc(C#N)c2)C(=O)Nc2ccc(-c3cccc(C(F)(F)F)c3)cc21 (stereo not drawn) | 19.7% (inactive) |
| OCCC#Cc1ccc(CN2CCN(Cc3ccsc3)C(CCO)C2)cc1 (stereo not drawn) | -22.9% (inactive) |
| FC(F)(F)c1cccc(Cc2noc(CN3CCC(N4CCCCC4)CC3)n2)c1 | 43.6% (inactive) |
| COc1ccc(OC)c(C(=O)NC2CCCc3c2cnn3-c2cc(C)cc(C)c2)c1 (stereo not drawn) | 57.4% (inactive) |
| COc1ccc(C(C#N)=C2C=CC(=NO)c3ccccc32)cc1 | -54% (active) |
| O=C(Nc1ccc(Cl)cc1)C1Cc2c(-c3ccc4c(c3)OCO4)ccnc2O1 (stereo not drawn) | -10.5% (inactive) |
| CCCN1C2CCCC1CC(NC(=O)c1cccc(OC)c1)C2 (stereo not drawn) | 9.66% (inactive) |
| CN=C1C=C/C(=N/N=c2\ccn(O)cc2C)C=C1C | -67.8% (active) |
| COc1ccccc1CN1CCCC(N2CCN(c3ccc(F)cc3)CC2)C1 (stereo not drawn) | 4.28% (inactive) |
| O=C(NCCOc1ccccc1)N1[C@H]2CC[C@@H]1C=C(c1ccc(F)cc1OCc1ccccc1)C2 | 56.5% (inactive) |
| COC(=O)COc1ccc(S(=O)(=O)N2CCOCC2)cc1 | 20.2% (inactive) |

| Structure (SMILES) | max response, negative = inhibition |
| --- | --- |
| COCCNC(=O)C1(C)CCCN(Cc2cccc(F)c2)C1 (stereo not drawn) | -6.58% (inactive) |
| O=C(OCc1cn([C@@H]2C[C@H](c3ccc(Cl)cc3)N(Cc3cccs3)C[C@H]2O)nn1)c1ccccc1 | -15% (inactive) |
| CCOC(=O)CCC(=O)OCC(=O)NC(C)C1CC2CCC1C2 (stereo not drawn) | -55.1% (active) |
| COC(=O)[C@]12CCCCC=C1N(Cc1ccco1)C(=O)[C@H](CC(=O)NCC1CCCCC1)C2 | -0.188% (inactive) |
| Cc1ccc(NC(=O)[C@H](Cc2ccccc2)NC(=O)CC[C@H]2O[C@@H](n3ccc(=O)[nH]c3=O)[C@H](O)[C@@H]2O)cc1C | -15.6% (inactive) |
| CCCN(CCC)CCNC(=O)c1cc2c(C)nc3ccccc3c2o1 | -52.4% (active) |
| CCOP(=O)(OCC)C(Cc1ccccc1)N=C(c1ccccc1)c1ccccc1 (stereo not drawn) | -6.96% (inactive) |
| CC1CC(NC(=S)N(C)C)CC(C)(C)C1 (stereo not drawn) | -2.04% (inactive) |
| COc1ccccc1CNc1nc(Nc2ccccc2Cl)c2sccc2n1 | 51.2% (inactive) |
| Cc1nc2ccc(C(=O)N/N=C/c3ccc(O)cc3)cc2[nH]1 | -78.1% (active) |
| COc1ccc(-c2cc(=O)oc3cc(OCC(=O)N(C)C4CCS(=O)(=O)C4)ccc23)cc1 (stereo not drawn) | -51.8% (active) |
| CCCCc1c(-c2ccc(Cl)cc2)ncn1CCc1ccccc1OC | 71.4% (inactive) |
| O=C(Cc1ccc([N+](=O)[O-])cc1)NCCS(=O)(=O)N1CCN(c2ccccc2)CC1 | 3.87% (inactive) |
| COc1ccc([C@H]2C[C@@H](n3cc(COC(=O)c4ccccc4)nn3)[C@H](O)CN2C(=O)c2cccs2)cc1 | -28.2% (inactive) |
| Cc1ccccc1-c1csc(C(O)c2cccc(Cl)c2)n1 (stereo not drawn) | -14.8% (inactive) |
| Nc1c(C(=O)c2cccs2)sc2nsc(SCCN3CCCCC3)c12 | -51.8% (active) |
| O=C(O)c1ccccc1-c1cccc2nncn12 | 0% (inactive) |
| NC(=S)NN=Cc1ccc(OC(=O)COc2cc(Cl)c(Cl)cc2Cl)cn1 | 0.559% (inactive) |
| CC1(C(=O)NS(=O)(=O)c2cccc(F)c2)CCN1C(=O)Cc1ccc(Cl)cc1Cl (stereo not drawn) | -11% (inactive) |
| NC(Cc1ccccc1)c1csc(Nc2cc(Oc3ccccc3)ncn2)n1 (stereo not drawn) | 9.45% (inactive) |
| COC(=O)c1ccc(CN2C(=O)C(Cc3ccccc3)ON=C2c2ncccc2C)o1 (stereo not drawn) | 14.2% (inactive) |
| CCC(C)CN1C(=O)CSCC1(C)C(=O)NCc1ccccc1 (stereo not drawn) | 6.99% (inactive) |

| Structure (SMILES) | max response, negative = inhibition |
| --- | --- |
| Cc1ccc(Cn2c(C)c(C(=O)NCc3ccccc3C(F)(F)F)sc2=O)cc1 | 11.8% (inactive) |
| CCc1nc2ccc(C(=O)N3CCN(S(=O)(=O)CC)CC3)cn2c1N(C=O)CCC(C)C | -18.9% (inactive) |
| COc1ccc(-c2ccc3[nH]c4c(c3c2)CCN2C[C@H]3[C@H](C)ON(C)[C@H]3C[C@@H]42)cc1 | -2.08% (inactive) |
| COc1ccc(C(=O)NC(=O)CSc2nnc(-c3ccco3)n2-c2ccccc2)cc1 | -3.83% (inactive) |
| CN(C)CCOc1ccc(Cl)cc1C(C)(C)C | -51.2% (active) |
| OC[C@@H]1CN(Cc2ccncc2)C[C@H](n2cnc3c(N4CCN(c5ccccc5)CC4)ncnc32)O1 | 3.87% (inactive) |
| COc1ccc(C(CNC(=O)c2cccc(S(=O)(=O)Nc3ccc(Br)cc3)c2)N(C)C)cc1 (stereo not drawn) | -53.5% (active) |
| O=S1(=O)CC(N2CCN(CCO)CC2)CN1Cc1cn(Cc2cccc(Cl)c2)nn1 (stereo not drawn) | -8.85% (inactive) |
| COc1ccc(CCNS(=O)(=O)c2cccc([N+](=O)[O-])c2)cc1 | -20.3% (inactive) |
| CCOC(=O)C1=CC[C@@H](c2ccncc2)N(S(=O)(=O)c2ccc(C)cc2)C1 | -4.07% (inactive) |
| Cc1ccccc1S(=O)(=O)NC(=O)C1(C)CCN1C(=O)C1(c2ccc(Cl)cc2)CC1 (stereo not drawn) | 4.07% (inactive) |
| COc1ccc(C(c2nnnn2C2CCCCC2)N2CCN(c3ccccc3F)CC2)cc1 (stereo not drawn) | -13.2% (inactive) |
| COc1ccc(Cl)cc1NC(=O)C(C)N1CCc2ccccc21 (stereo not drawn) | -7.48% (inactive) |
| CCCC(=O)N1CCC1(C)C(=O)Nc1ccc(-n2cncn2)cc1 (stereo not drawn) | -18.5% (inactive) |
| CC(C)c1ccc(OCC(O)CN2CCN(c3ccccn3)CC2)cc1 (stereo not drawn) | -29.5% (inactive) |
| COc1cc(C=C(OC(C)=O)c2ccc3c(c2)OCO3)cc(OC)c1OC | 24.2% (inactive) |
| CC(=O)N1CCN(CC(c2ccccc2)c2ccccc2)CC1 | 18.7% (inactive) |
| COC(=O)C[C@@H]1C=C[C@@H](NC(=O)c2cccnc2)[C@@H](CO)O1 | -2.19% (inactive) |
| O=C(NC(=S)N1CCc2ccccc21)c1ccco1 | -1.16% (inactive) |
| COc1ccccc1C1=CC(=O)C[C@H](c2ccc(F)cc2)C1 | -18.2% (inactive) |
| O=C(NCc1nnnn1-c1ccc(Cl)cc1)c1ccc2c(c1)OCO2 | -11.2% (inactive) |
| CCOc1ccccc1OCC(=O)Nc1ccccc1C(=O)NC1CC1 | 2% (inactive) |

From PubChem BioAssay AID652054 (National Center for Advancing Translational Sciences (NCATS), 2013)
